# Pf growth 48h: P. falciparum growth inhibition at 48 hours (one generation); Potency, µM (titrated, usually from 28.7 µM), inactives show at the highest dose activity change, negative = inhibition, hits mostly inhibitors; 310,000 compounds, 5.9% hits; P. falciparum luciferase growth in erythrocytes, 48 h; AID 504832; further: potency means the concentration at half of the fitted maximal effect; on the % scale 0 is the no-effect control and ±100 the full control effect
#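 Erythrocytes infected with P. falciparum carrying an integrated firefly luciferase reporter (2% hematocrit, 0.1% parasitemia final) were exposed to compounds in RPMI 1640 with 0.5% Albumax at 37 C, 5% CO2. Growth inhibition was scored as reduced luminescence.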
# Pf growth 96h: inhibits malaria parasite growth, 96 h; P. falciparum luciferase reporter growth, 96 h; Potency, µM (doses to about 28.7 µM), without a hit: at the highest dose activity change, negative = inhibition, hits mostly inhibitors; 320,000 compounds, 6.9% hits; AID 504834; further: potency means the concentration at half of the fitted maximal effect; on the % scale 0 is the no-effect control and ±100 the full control effect
#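 Delayed-death screen, second-generation endpoint: infected erythrocytes, 2% hematocrit, 0.05% parasitemia final; 96 hours at 37 C, 5% CO2; luciferase detection reagent; luminescence decrease equals reduced growth.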
# Shiga inhibitor: inhibitors of Shiga toxin in Vero cells. 290,000 compounds, 9.2% hits. inhibition, % at 38.7 µM. Vero cells, Shiga toxin protein synthesis inhibition reporter; in the data active means inhibition mostly above about 28%, no sharp cut-off; inactive means mostly below about 43%; further: 0% is about no effect
# SARS PLpro yeast: inhibitors of SARS-CoV papain-like protease in yeast; S. cerevisiae expressing SARS-CoV PLpro, growth rescue; Potency, µM (top dose mostly 32.9 µM), for the others: top-dose activity, positive = growth rescue, actives largely listed as activators; 330,000 compounds, 0.19% hits; AID 485353; calls by dose curve; further: potency means the concentration at half of the fitted maximal effect; 0% is about no effect; nearly all actives have a fitted effect of over 55% in size
# CHX counter: counter-screen hit for Shiga toxin inhibitors, cycloheximide. max response, %. 300,000 compounds, 12% hits. AID 2314. cell reporter, cycloheximide protein synthesis inhibition counterscreen; in the data active means max response mostly above about 13%, no sharp cut-off; inactive means mostly below about 14%; further: read at 38.3 µM for the half of the compounds with a filed dose; 0% is about no effect
# NS1 inh: influenza NS1 inhibition; 270,000 compounds, 0.4% hits; Potency, µM (titrated, usually from 46.1 µM), for the others: at the highest dose activity, positive = more growth; calls by dose curve; further: potency means the concentration at half of the fitted maximal effect; actives are rising curves; nearly all actives have a fitted effect of over 50% in size
#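 S. cerevisiae expressing influenza A NS1, grown in glucose, washed, then diluted 1:100 into pH 6.0 -URA galactose medium with 23 nl compound. Growth recovery read as OD600; NS1-free strain serves as control.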
# The depositor's hits bear a star; ? = inconclusive; . = no result shown. Rows were chosen to be rich in hits. Some 21% of all compounds tested hit in one or more screens of this group. Unless noted, the call rests on the fitted dose curve; in most records, active means well fitted inhibition curve with a large enough effect; inconclusive means small, poorly fitted or top-dose-only effect, or another doubt; inactive means no such curve, though single readings can be large or run the other way.
SMILES,Pf growth 48h,Pf growth 96h,Shiga inhibitor,SARS PLpro yeast,CHX counter,NS1 inh
O=C1CC2(CCCCC2)Oc2ccc(O)cc21,-24%,4.1µM*,-11,-12%,-3,-31%
N=C1C2=C3Sc4ccccc4N3CCCC2=NN1c1cccc(S(=O)(=O)O)c1,-8%,13%,-1,1%,0,5%
Cc1n[nH]c(C)c1CCCCOc1ccccc1F,16%,2.1µM*,19,5%,3,-3%
CCCN1CCC(=O)N(CCSc2ccccc2)CC1,242%,441%,44*,7%,40*,13%
O=C(CSc1nc(N2CCOCC2)nc(N2CCOCC2)n1)Nc1cccc(C(F)(F)F)c1,11%,2.1µM*,-3,-7%,-4,?
CCCOc1ccc(N2CC(C(=O)NC(C)C)CC2=O)cc1 (stereo not given),34%,-15%,13,15%,3,0%
CC(C)(C)OC(=O)N1CCC2(CC1)Oc1ccc(F)cc1C(=O)C21CC(c2cccnc2)=NO1 (stereo not given),10µM*,?,-3,2%,-4,0%
N/C(=N\OC(=O)CSc1ccccc1)c1ccc([N+](=O)[O-])cc1,125%,0%,67*,-22%,46*,-10%
Cc1cc(C)nc(/N=C(\N)Nc2ccc(OCc3ccccc3)cc2)n1,?,47%,-1,0%,-1,5%
CCCn1c(CN(Cc2ccccc2)Cc2ccccc2)nc2c1c(=O)n(C)c(=O)n2C,?,9.3µM*,5,-14%,-1,-53%
O=[N+]([O-])c1ccc(Nc2nc(N/N=C/c3cccc(F)c3)nc(N3CCCC3)n2)cc1,2.9µM*,?,15,-16%,2,23%
CC(C)(C)OC(=O)N1CCC(c2c(C(=O)NCC3CCN(C4CCCC4)C3)cnn2-c2ccccc2Cl)CC1 (stereo not given),?,20%,18,-5%,-8,5%
CC(C)(C)c1ccc(NC(=O)COC(=O)c2ccc3ncsc3c2)cc1,36%,-66%,.,2%,.,.
COc1ccccc1C(=O)NC1CCN(C(=S)NCCc2ccccc2)CC1,-9%,-2%,30,0%,-4,-4%
Cc1ccc(CCNS(=O)(=O)c2cc3c(cc2C)NC(=O)CO3)cc1,-7%,53%,7,1%,-2,-7%
Cn1c(N)c(C(=O)c2ccc(C#N)cc2)c(=O)n(C)c1=O,13%,-16%,-11,7%,-8,2%
CN(CC(=O)Nc1cccc(F)c1)C(=O)c1ccc(-c2cccc(C(F)(F)F)c2)o1,0.33µM*,0.12µM*,.,-4%,.,.
COc1ccc(N2CCN(C(=O)NCc3ccc(C)cc3)CC2)cc1,10%,27%,-10,-3%,-2,-2%
CCN(CC(=O)NCc1ccc(F)cc1)C(=O)c1ccc(COc2ccccc2)cc1,22%,29%,99*,-3%,52*,13%
O=C(c1ccc(COc2ccc(F)cc2)o1)n1cccn1,51%,0%,25,-18%,-1,-33%
O=C(Nc1cccc(-c2cc3ccccc3oc2=O)c1)c1ccc(Br)o1,26%,?,-2,-23%,-2,20%
NC(=S)N/N=C/c1ccc(Br)o1,?,0%,9,?,3,.
Clc1ccccc1-c1nc(/C=N/N2CCOCC2)c2ccccn12,-4%,35%,27,3%,7,.
COc1ccc(CCn2nnnc2C(C(C)C)N2CCN(c3ncccn3)CC2)cc1OC (stereo not given),9.3µM*,?,-13,6%,11,-23%
Cc1ccc(N=Nc2c(N)nn(-c3ccccc3)c2N)cc1,107%,499%,91*,-41%,63*,-16%
SMILES,Pf growth 48h,Pf growth 96h,Shiga inhibitor,SARS PLpro yeast,CHX counter,NS1 inh
Cc1ccc(S(=O)(=O)Nc2cc(C(=O)NCCN(C)C)ccc2N2CCCC2)cc1,-3%,8.3µM*,-8,2%,-4,0%
COCc1nnc(NC(=O)c2sc3ccccc3c2Cl)s1,66%,?,91*,-12%,44*,-170%
CCCN1CCC(=O)N(C(CSc2ccc(OC)cc2)c2ccccc2)CC1 (stereo not given),.,.,156*,.,42*,.
O=C(COC(=O)c1ccc([N+](=O)[O-])o1)NCc1ccc2c(c1)OCO2,.,.,.,-11%,.,.
CCn1cc(C(=O)Nc2ccccc2)c(=O)c2ccc(C)nc21,-8%,-6%,27,0%,1,-3%
CCNC(=S)NNC(=O)c1ccccc1Cl,11%,17%,4,9%,-2,12%
O=C(COC(=O)c1cc(=O)c2ccccc2o1)Nc1ccc2ccccc2c1,17%,81%,-22,-12%,11*,5%
CC(=O)Nc1ccc(C(=O)NNC(=O)c2ccc(Cl)cc2)cc1,49%,7%,8,13%,-2,2%
O=C1/C(=C/c2cccnc2)CC/C1=C\c1cccnc1,?,?,34,0%,63*,.
COc1ccc(/C=C/C(=O)Nc2cc(F)ccc2C)cc1S(=O)(=O)N1CCOCC1,15µM*,?,8,1%,7,.
Cc1cc(C)nc(N/N=C/c2cc(Br)ccc2O)n1,?,?,39,9%,28*,-4%
CC(=O)N1CCc2cc(S(=O)(=O)CCC(=O)Nc3ccccc3F)ccc21,6%,-11%,-5,-2%,-5,1%
CCCCc1cc(=O)oc2cc(C)cc(OCC(=O)N3C[C@H]4C[C@@H](C3)c3cccc(=O)n3C4)c12,10µM*,?,9,-4%,-2,-12%
Cc1ccccc1C(O)(Cc1ccccc1)C1CN2CCC1CC2 (stereo not given),.,10µM*,-20,-2%,-5,-2%
COc1ccc(N(CC(O)CN2CCOCC2)S(=O)(=O)c2ccccc2)cc1 (stereo not given),6%,?,18,0%,-1,6%
COc1ccccc1C(=O)NCCC(=O)Nc1ccc(OC(F)(F)F)cc1,?,-11%,-12,1%,-2,22%
CCCCNc1c(-c2ccc(OC)c(SC3CCCCC3)c2)nc2ccc(Cl)cn12,.,.,.,4%,.,.
CN(C)c1ccc(/C=C/c2cc[n+]([O-])cc2)cc1,66%,2.1µM*,172*,7%,42*,-7%
Cc1ccccc1OCCCCc1c(C)n[nH]c1C,-15%,49%,-12,?,2,-101%
O=C1C(=O)c2ccccc2C(O)=C1C(CCc1ccccc1)C1=C(O)c2ccccc2C(=O)C1=O,.,.,.,.,.,-38%
CC(C)(C)OC(=O)N1CCC[C@H]1C(=O)OCC(=O)Nc1cc(S(C)(=O)=O)ccc1Cl,5%,-4%,.,0%,.,.
COc1ccc(NC(=O)C(Sc2nnc(-c3ccncc3)n2-c2ccccc2C)c2ccccc2)cc1Cl (stereo not given),8.3µM*,?,19,-9%,14,28%
C=CCn1c2ccccc2c2nnc(SCCN3CCOCC3)nc21,?,?,-3,1%,-1,1%
O=C(Nc1ccc(Cl)c(Cl)c1)Nc1nnc(CC2=CCCCC2)s1,?,?,2,11%,-7,-2%

# Screening data: PubChem BioAssay, National Center for Advancing Translational Sciences (NCATS)
